What follows are sequences tested against STUB1 (assay: pooled miR-30 sensor sort-seq; sequence = guide strand). Details: shRNA.
Note: reference of the scale not given here.

In order of falling sensor-assay potency score (higher = more potent):
1. TTATTACACAGATAGTGGCGGC  0.272
2. TTCCTCTTCTCATCCACCTGAG  -0.167
3. TTGCCACACAGGTAGTCGGGGA  -0.252
4. TTCGCGATTCGAAGAGCGCTGG  -0.358
5. TAGCTCTCCATCTCCAGCTGGC  -0.433
6. TTGCGGTCGTAGGTGATGCCAC  -0.555
7. TTCAGGTAGCACAAGGCCCGGT  -0.567
8. ATAGCTCTCCATCTCCAGCTGG  -0.665
9. TTGAGCTCCTGCGCGCTCGGGC  -0.67
10. TTCCAGCGCTTCTTCTTCGCGA  -0.702
11. TGCTCCTCGATGTCCTTGCGGT  -0.704
12. TAATACACGGCCACCAGCGGGT  -0.893

Each sequence was assayed against STX12 in the same assay as above. Details: shRNA.

In order of falling sensor-assay potency score (higher = more potent):
1. TAACTGTTGCAGATTTTCCTGT  0.412
2. TTTTCTGATAGTAAGCAGCTCG  0.207
3. TTTTCCTGTAGCTTGCTTGAGT  0.00107
4. TAGCTTGCTTGAGTCCTGCTTA  -0.146
5. TTGAGTCCTGCTTAGTTCCTAG  -0.155
6. TTGTCTAAAACTATGCATGGAG  -0.297
7. TCTGATAGTAAGCAGCTCGCTG  -0.759
8. TTTTTGTCTAAAACTATGCATG  -0.984
9. TACCCTTCTCTGCACAGCCTGG  -1.07
10. AAATATCTGATTGACATCCAAA  -1.28
